Assay in all cases: NCI-60 one-dose screen, 48 h (100 = growth as untreated, 0 = no growth, -100 = all killed)
In one assay the test system is NCI-H23 lung. To be noted: 10 µM unless noted.
The test system of the next assay is NCI-H226 lung. To be noted: 10 µM unless noted.
The subject of a further assay is NCI-H322M lung. The settings on record: 10 µM unless noted.
The next assay concerns HOP-62 NSCLC. The settings on record: 10 µM unless noted.
The next assay relates to NCI-H460 lung. To be noted: 10 µM unless noted.
The next assay concerns HOP-92 NSCLC. The settings on record: 10 µM unless noted.
The test system of the next assay is NCI-H522 lung. To be noted: 10 µM.
A further assay has as its system 786-0 renal. To be noted: 10 µM unless noted.
The subject of the next assay is COLO 205 colon. The settings on record: 10 µM unless noted.
In another assay the test system is K-562 leukemia. To be noted: 10 µM unless noted.
A further assay relates to MALME-3M melanoma. The settings on record: 10 µM unless noted.
In a further assay the test system is MDA-MB-231 breast. The settings on record: 10 µM unless noted.
For a further assay, the system named is SF-268 CNS. The settings on record: 10 µM unless noted.
A further assay deals with SF-295 CNS. The settings on record: 10 µM unless noted.
A further assay has as its system SF-539 CNS. To be noted: 10 µM unless noted.
A further assay has as its system UACC-257 melanoma. The settings on record: 10 µM unless noted.
In the next assay the test system is M14 melanoma. To be noted: 10 µM unless noted.
The test system of another assay is DU-145 prostate. To be noted: 10 µM unless noted.
Another assay has as its system RXF 393 renal. The settings on record: 10 µM unless noted.

Molecules are shown by their SMILES. This is part of a sample that, as a whole, favours compounds with a hit. Of some 83,000 tested, about 20% had one in any assay.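 Growth was measured after 48 h exposure to one concentration of compound in 96-well plates. Values under 10 count as active.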 Unmarked numbers belong to inactive results. Activity calls are given as the source filed them.

Take `COc1ccc(CNC(=O)c2c(C)n([O-])c3ccc(OC)cc3[n+]2=O)cc1`: the growth was 98.2% in the assay with NCI-H23 lung; 110% in the assay with NCI-H226 lung; 89.7% in the assay on NCI-H322M lung; 105% with HOP-62 NSCLC; 118% in the assay on NCI-H460 lung; -1.17% (active) in the assay on HOP-92 NSCLC. For the same molecule, the growth in the assay on NCI-H522 lung was -2.57% (active); in the assay on 786-0 renal it was 96%; in the assay on COLO 205 colon it was 108%; in the assay on K-562 leukemia, 90.8%; with MALME-3M melanoma, 98.6%; with MDA-MB-231 breast, 111%. The growth is 103% in the assay on SF-268 CNS; 239% with SF-295 CNS; 118% with SF-539 CNS; 109% in the assay on UACC-257 melanoma; 107% in the assay on M14 melanoma.

Turning to `O=C(N/N=C/c1cccc([N+](=O)[O-])c1)c1ccc(Br)o1`, the growth is 102% in the assay on NCI-H23 lung; 109% with NCI-H226 lung; 105% with NCI-H322M lung; 106% with HOP-62 NSCLC; 114% in the assay on NCI-H460 lung; 85.7% with HOP-92 NSCLC. Moreover, the growth was 85.7% in the assay on NCI-H522 lung; 92.5% in the assay on 786-0 renal; 97.9% with COLO 205 colon; 103% with DU-145 prostate; 115% in the assay with MALME-3M melanoma; 115% in the assay on MDA-MB-231 breast. Besides, the growth was 104% in the assay on RXF 393 renal; 104% in the assay on SF-268 CNS; 111% in the assay on SF-295 CNS; 98.4% with SF-539 CNS; 99.8% in the assay on M14 melanoma.

`Cc1nn(-c2nc3ccccc3s2)c(C)c1Oc1ccccc1O`: the growth with NCI-H23 lung was 109%; in the assay on NCI-H226 lung, 80.5%; in the assay on NCI-H322M lung, 101%; in the assay with HOP-62 NSCLC, 53.3%; with NCI-H460 lung, 24.6%; in the assay on HOP-92 NSCLC, 93.2%. Further, the growth is 59.9% with NCI-H522 lung; 89.2% with 786-0 renal; 92.3% in the assay with COLO 205 colon; 68.2% with DU-145 prostate; 31.8% with K-562 leukemia; 76.9% with MALME-3M melanoma. Also, the growth with MDA-MB-231 breast is 70.8%; in the assay on SF-268 CNS, 60.5%; with SF-295 CNS it was 58.8%; in the assay with SF-539 CNS, 60.9%; in the assay with UACC-257 melanoma, 104%; with M14 melanoma, 63.7%.

Turning to `CCN(CC)c1ccc(/C=C/C(=O)c2cccc(NS(C)(=O)=O)c2)cc1`, the growth in the assay on NCI-H23 lung is 18.7%; with NCI-H226 lung, 43.1%; in the assay with NCI-H322M lung it was 89%; with HOP-62 NSCLC it was 42.6%; in the assay with NCI-H460 lung it was 42.3%; in the assay with HOP-92 NSCLC it was 19.9%. For the same molecule, the growth in the assay on NCI-H522 lung is 4.67% (active); with 786-0 renal, 32.3%; with COLO 205 colon, 62.3%; with DU-145 prostate, 49.6%; with MALME-3M melanoma it was 76.2%; in the assay on MDA-MB-231 breast, 43%. The growth in the assay on SF-268 CNS is 61.5%; with SF-295 CNS it was 47.5%; in the assay on SF-539 CNS, 40.6%; in the assay on M14 melanoma, 32.1%.

On to `COc1ccc2nc(N/N=C(\C)c3ccccn3)cc(C)c2c1`, for which the growth in the assay with NCI-H23 lung is 19.8%; in the assay with NCI-H226 lung, -49.5% (active); in the assay on NCI-H322M lung, 8.51% (active); in the assay on HOP-62 NSCLC, 2.82% (active); with NCI-H460 lung, -68% (active); with HOP-92 NSCLC it was 7.16% (active). Also, the growth with NCI-H522 lung is -20.8% (active); in the assay with 786-0 renal, -89.7% (active); in the assay with COLO 205 colon, -78.2% (active); with K-562 leukemia it was -51.5% (active); in the assay on MALME-3M melanoma, -24% (active); in the assay with MDA-MB-231 breast, -63.1% (active). In addition, the growth is -2.13% (active) in the assay on SF-268 CNS; -81.2% (active) with SF-295 CNS; -90.6% (active) in the assay with SF-539 CNS; 16.7% in the assay with UACC-257 melanoma; -78.7% (active) with M14 melanoma.

For `C=CCNC(=O)/C(=C/c1cccc([N+](=O)[O-])c1)NC(=O)c1ccccc1`, the growth was 98.6% with NCI-H23 lung; 90.5% with NCI-H226 lung; 107% in the assay with NCI-H322M lung; 92.4% with HOP-62 NSCLC; 111% in the assay with NCI-H460 lung; 91.9% with HOP-92 NSCLC. In addition, the growth was 97.5% with NCI-H522 lung; 84.7% in the assay with 786-0 renal; 120% with COLO 205 colon; 116% with DU-145 prostate; 108% in the assay with K-562 leukemia; 102% in the assay with MALME-3M melanoma. Besides, the growth was 116% in the assay on MDA-MB-231 breast; 99% in the assay on SF-268 CNS; 103% in the assay on SF-295 CNS; 92.5% with SF-539 CNS; 7.53% (active) in the assay with UACC-257 melanoma; 88.8% in the assay with M14 melanoma.

In the case of `CC(C)=CCNc1ncnc2c1ncn2C1OC(COP(=O)(O)O)C(O)C1O` (configuration not stated), the growth was 57.8% with NCI-H23 lung; 45.7% with NCI-H226 lung; 41.1% in the assay with NCI-H322M lung; 46.1% in the assay on HOP-62 NSCLC; 80.3% with NCI-H460 lung; 74.5% in the assay on HOP-92 NSCLC. The growth with NCI-H522 lung is 9.55% (active); in the assay on 786-0 renal, 43.3%; in the assay on COLO 205 colon, 63%; in the assay on DU-145 prostate, 4.87% (active); with K-562 leukemia it was 16.1%; in the assay on MALME-3M melanoma it was 68.5%. Moreover, the growth with MDA-MB-231 breast is 5.56% (active); in the assay with SF-268 CNS, 59.9%; with SF-295 CNS, 25.6%; in the assay on SF-539 CNS, 52%; with UACC-257 melanoma, 94.1%; in the assay with M14 melanoma it was 50.5%.

As to `CCCn1c(N)c(C(=O)CNc2ccc(I)cc2)c(=O)[nH]c1=O`, the growth in the assay with NCI-H23 lung was 89.8%; with NCI-H226 lung, 62.7%; with NCI-H322M lung it was 62%; in the assay on HOP-62 NSCLC it was 54.9%; in the assay with NCI-H460 lung, 28.6%; with HOP-92 NSCLC, 95.4%. Also, the growth with NCI-H522 lung is 50.9%; with 786-0 renal it was 47.1%; in the assay with COLO 205 colon it was 75.5%; in the assay on DU-145 prostate it was 57.3%; with K-562 leukemia, 43.5%; in the assay with MALME-3M melanoma, 80.7%. The growth in the assay with MDA-MB-231 breast was 67.5%; with SF-268 CNS, 46.1%; with SF-295 CNS, 54.2%; in the assay with SF-539 CNS, 57.5%; in the assay with UACC-257 melanoma, 72.1%; in the assay with M14 melanoma it was 56.2%.

Take `CCCCCCCCCCN1CCC(N2CCCCC2)CC1`: the growth was 38% in the assay with NCI-H23 lung; 69.5% in the assay with NCI-H226 lung; 88% in the assay with NCI-H322M lung; -64.7% (active) with HOP-62 NSCLC; -37.9% (active) in the assay on NCI-H460 lung; -12.4% (active) with HOP-92 NSCLC. Also, the growth is -59.7% (active) in the assay with NCI-H522 lung; -93.1% (active) in the assay with 786-0 renal; -85.7% (active) in the assay with COLO 205 colon; 54.3% with DU-145 prostate; -75.6% (active) in the assay on K-562 leukemia; -43.9% (active) in the assay on MALME-3M melanoma. The growth in the assay with MDA-MB-231 breast was -36.3% (active); in the assay on SF-268 CNS, 39.8%; with SF-295 CNS, 2.51% (active); in the assay with SF-539 CNS, -80.4% (active); in the assay with UACC-257 melanoma, -91.2% (active); in the assay with M14 melanoma it was -79.4% (active).

For the origin of these results see PubChem BioAssay (NCI).
